Hits are enriched below; roughly 2.8% of the tested compounds scored in any of these assays.
PI5P4Ka inh = qHTS for Inhibitors of phosphatidylinositol 5-phosphate 4-kinase (PI5P4K) | Phosphatidylinositol 5-phosphate 4-kinase type-2 alpha (Homo sapiens), P48426 | PI5P4Kalpha enzyme, ADP-Glo luminescence, 60 min; hits give low values | max response, % | 330,000 tested, 1.2% active | AID 652105, 2013; active = max response of -50% or lower; inconclusive = between -30% and -50%; inactive = -30% or higher; also: value at the top dose of about 77 µM; % is scaled to controls: 0 for no effect and ±100 for the full control effect
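ADP-Glo luminescence end-point after a 60 min room-temperature kinase reaction. PI5P4Kalpha and substrate in HEPES pH 7.4 buffer with EGTA, 0.1% CHAPS and 5% DMSO; ATP at 5 microM final.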
POLH inh = qHTS for Inhibitors of Polymerase Eta. recombinant Pol eta, fluorescent DNA replication assay. Potency, µM (top dose mostly 114 µM), for inactives: top-dose activity change, negative = inhibition, hits mostly inhibitors. 390,000 tested, 1.2% active. AID 588591, 2011; also: potency is read from the fitted curve at half-maximal effect; % is scaled to controls: 0 for no effect and ±100 for the full control effect
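Pol eta (10 nM) was preincubated with compounds for 15 min at room temperature, after which fluorescent replication substrate (50 nM final) was added to start the reaction. Fluorescence was read kinetically at 0 and 10 min.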
POLI inh = qHTS for Inhibitors of Polymerase Iota. DNA polymerase iota (Homo sapiens), Q9UNA4. Pol iota fluorescent replication assay, 10 min. Potency, µM (series often up to 115 µM), without a hit: at the top dose activity, negative = inhibition, usual class: inhibitors. 390,000 tested, 1% active; also: potency is read from the fitted curve at half-maximal effect
Target sequence (Q9UNA4 whole entry, looked up): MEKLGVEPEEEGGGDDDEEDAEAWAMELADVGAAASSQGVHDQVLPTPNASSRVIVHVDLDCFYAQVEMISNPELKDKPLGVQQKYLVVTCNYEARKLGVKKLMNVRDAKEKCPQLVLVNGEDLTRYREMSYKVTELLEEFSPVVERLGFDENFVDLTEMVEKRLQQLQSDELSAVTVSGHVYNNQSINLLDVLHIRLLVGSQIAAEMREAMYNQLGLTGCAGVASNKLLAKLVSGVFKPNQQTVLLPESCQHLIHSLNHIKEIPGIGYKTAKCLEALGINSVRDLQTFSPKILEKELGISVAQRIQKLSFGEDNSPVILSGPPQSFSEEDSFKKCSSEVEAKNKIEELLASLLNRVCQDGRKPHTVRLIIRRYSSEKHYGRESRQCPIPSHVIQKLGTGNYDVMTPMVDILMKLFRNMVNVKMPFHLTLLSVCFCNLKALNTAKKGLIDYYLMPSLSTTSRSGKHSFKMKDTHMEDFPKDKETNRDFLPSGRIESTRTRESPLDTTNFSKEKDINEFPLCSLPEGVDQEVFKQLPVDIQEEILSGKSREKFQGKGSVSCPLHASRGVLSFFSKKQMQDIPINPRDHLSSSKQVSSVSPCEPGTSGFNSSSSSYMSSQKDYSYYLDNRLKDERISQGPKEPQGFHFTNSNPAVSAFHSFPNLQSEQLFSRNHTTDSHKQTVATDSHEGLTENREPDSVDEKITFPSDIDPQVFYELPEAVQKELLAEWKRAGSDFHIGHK
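Pol iota at 10 nM preincubated 15 min with compounds at room temperature; reaction started with fluorescent substrate, 50 nM final. Fluorescence read kinetically at 0 and 10 min; buffer-only wells as negative control.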
WRN helicase inh = qHTS for Inhibitors of WRN Helicase; AID 651768, 2012; Bifunctional 3'-5' exonuclease/ATP-dependent helicase WRN (Homo sapiens), Q14191; 360,000 tested, 0.46% active; Potency, µM (titrated, usually from 114 µM), without a hit: top-dose activity change, negative = inhibition, hits mostly inhibitors; WRN helicase unwinding, fluorescent forked duplex, kinetic; also: potency is read from the fitted curve at half-maximal effect; % is scaled to controls: 0 for no effect and ±100 for the full control effect; nearly all actives have a fitted effect of over 55% in size
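Fluorescence dequenching readout, ex 525 nm/em 598 nm, kinetic mode: forked duplex DNA (100 nM final) with adjacent fluorophore and quencher unwound by WRN (20 nM final) with 2 mM ATP. Compound preincubation 15 min, room temperature.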
POLK inh = qHTS for Inhibitors of Polymerase Kappa | DNA polymerase kappa (Homo sapiens), Q9UBT6 | purified Pol kappa, fluorescent DNA synthesis assay, 10 min | Potency, µM (doses to about 107 µM), without a hit: at the highest dose activity, negative = inhibition, usual class: inhibitors | 400,000 tested, 0.53% active; also: potency is read from the fitted curve at half-maximal effect; % is scaled to controls: 0 for no effect and ±100 for the full control effect
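First, compounds were pin-transferred onto 10 nM Pol kappa. After 15 min at room temperature, substrate was added to 50 nM final. Fluorescence was then measured kinetically at 0 and 10 min.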
POLB inh = qHTS Assay for Inhibitors of DNA Polymerase Beta; Pol beta primer extension/strand displacement, fluorescence kinetic; Potency, µM (doses to about 114 µM), inactives show at the top dose activity change, negative = inhibition, hits mostly inhibitors; 340,000 tested, 1.3% active; AID 485314, 2010; also: potency is read from the fitted curve at half-maximal effect; % is scaled to controls: 0 for no effect and ±100 for the full control effect
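Reaction started by 50 nM substrate onto compound-treated Pol beta (10 nM, 15 min preincubation, room temperature); plates read at 0 min and 10 min. Normalized concentration-effect data fitted by four-parameter Hill equation.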
Numbers without * were called inactive; ? = inconclusive; / = no result given; ! = not active in a repeat; [ ] = dose if it differs, or a comment. Unless noted, calls follow the shape of the dose curve; as a rule, active = well fitted curve in the direction sought with a large enough effect; inconclusive = small, poorly fitted or top-dose-only effect, or another doubt; inactive = no such curve, though single readings can be large; an effect the other way counts as inactive or inconclusive.

SMILES	PI5P4Ka inh	POLH inh	POLI inh	WRN helicase inh	POLK inh	POLB inh
O=C(OCCc1ccccc1)c1cc(O)c(O)c(O)c1	-18	5%	?	?	45µM*	/
O=C(O)c1ccccc1NS(=O)(=O)c1ccc(NN=Cc2ccc(F)cc2)c([N+](=O)[O-])c1	-58*	35µM*	-18%	?	-19%	/
O=c1[nH]c(/C=C/c2cccnc2)c([N+](=O)[O-])c(=O)[nH]1	-65*	?	-21%	-3%[57.1 µM]	3%	-11%
O=C1C=CC(=Nc2ccc3c(c2)Cc2cc(F)ccc2-3)O1	-58*	-10%	18%	?	-9%	/
Fc1ccccc1N1CCN(CC2CCCCC2)CC1	2	-1%	-2%	-1%	-3%	-7%
Cc1cc2ccccn2c1C(=O)c1ccc(N/N=C/c2ccc(C(=O)O)cc2)c([N+](=O)[O-])c1	0	35µM*	?	-10%	-10%	?
Cc1csc(NC(=O)CSc2nsc(SCC(=O)Nc3nc(C)cs3)c2C#N)n1	/	-4%	-1%	-10%	-19%	27%
CCN(CC)S(=O)(=O)c1ccc2c(c1)N(CC(=O)N1CCN(c3ccccc3F)CC1)C(=O)CO2	/	-4%	-5%	/	-3%	40%
CCCCNC(=O)c1cc2c(=O)n3cccc(C)c3nc2s1	0	-2%	25%	-4%	-2%	20%
C#CCOCCOCCOCCNc1nc(N2CCN(C(=O)CCCCCCCCCCNC(=O)Cn3cc(CCCCCN)nn3)CC2)nc(N2CCN(C(=O)CCCCCCCCCCNC(=O)[C@@H]([C@H](C)O)n3cc(C)nn3)CC2)n1	?	-16%	?	-34%	-18%	/
CC1CCN(C(=O)c2ccc([N+](=O)[O-])o2)CC1	-1	2%	20%	6%[57.1 µM]	-11%	19%
CCOc1ccc(/C=C/c2ccc3ccccc3[n+]2C)cc1OCC	/	/	?	/	45µM*	/
CS(=O)(=O)c1ccc2nc(NC(=O)c3ccccc3)sc2c1	-12	-15%	112%	-20%	-2%	-1%
COC1=C/C(=C/c2c(N)n3c(nc2=O)sc2cc(S(C)(=O)=O)ccc23)C=CC1=O	-76*	28µM*	?	-2%[11.6 µM]	-32%	-1%
CCOc1ccc(C(=O)Nc2cc(NC(=O)c3ccco3)ccc2OC)cc1Br	/	-24%	-2%	/	-10%[60.1 µM]	-12%
Cc1ccc(-c2ccc(CCC(=O)O)n2C(C)C)cc1	3	-7%	-11%	4%	3%	15%
Nc1ccc(C(=O)C(=O)c2ccc(N)cc2)cc1	1	-7%	-13%	8%	-9%	-10%
CCc1ccc(OCC(=O)NC(=S)Nc2ccc(C)cc2C)c(Br)c1	/	-2%	79µM*	-4%[57.1 µM]	-3%	10%
CN1CCN(C(=S)NC(=O)c2ccc(Cl)cc2)CC1	-91*	?	?	-24%	-12%	?
COC(=O)c1sc(-c2ccc(Cl)cc2)cc1NC(=O)c1ccccc1C(=O)O	?	?	33%	-31%	-21%	?
COc1cc(-c2cc(-c3ccc(O)cc3)nc(N)c2C#N)ccc1O	-51*	-12%	5%	-22%	-8%	1%
CCCC(=O)OCCNc1cc(SCc2ccco2)c2nonc2c1[N+](=O)[O-]	-61*	11µM*	2.5µM*	35µM*	35µM*	11µM*
COc1ccc(-c2cc(-c3ccc(O)cc3)nc(N)c2C#N)cc1	-7	-4%	12%	-4%	-6%	36%
O=C1c2ccccc2-c2onc3ccc(NCCCn4ccnc4)c1c23	/	79µM*	?	32µM*	20µM*	25µM*
O=C(Cc1cccc2ccccc12)N/N=C/c1ccc(OC(=O)/C=C/c2ccco2)cc1	?	?	?	-5%[57.1 µM]	?	10µM*
SMILES	PI5P4Ka inh	POLH inh	POLI inh	WRN helicase inh	POLK inh	POLB inh
COc1cc(/C=C2\SC(=S)N(c3cccnc3)C2=O)ccc1O	-7	4%	?	?	?	?
O=C(Cc1ccc([N+](=O)[O-])cc1)N/N=C/c1ccc([N+](=O)[O-])o1	-19	3%	?	-9%	-34%	-13%
O=C1CC(=O)CC(c2ccco2)C1	0	18µM*	?	-7%	?	?
O=C(NC(Cc1ccccc1)C(=O)O)/C(=C\c1ccco1)NC(=O)c1ccc(Br)cc1 (centres undefined)	-16	?	20µM*	?	50µM*	-22%
Cc1cccc(NC(=O)Cn2c(=O)n(Cc3ccccc3)c(=O)c3oc4ccccc4c32)c1C	/	-16%	40%	/	4%	0%
Cc1cc(C)cc(NC(=O)CSc2nnc(COc3ccccc3Cl)o2)c1	/	-20%	10%	/	3%	3%
C#CCOCCOCCOCCNc1nc(N2CCN(C(=O)CCCCCCCCCCNC(=O)[C@@H](CCSC)n3cc(CCO)nn3)CC2)nc(N2CCN(C(=O)CCCCCCCCCCNC(=O)[C@H](CCC(=O)O)n3cc(CCCCCN)nn3)CC2)n1	-16	-11%	12%	1%	-6%	/
CCc1ccc(CNC(=O)c2cc3c(=O)n(Cc4cccs4)ccc3nc2C)cc1	/	11%	?	/	-19%	50µM*
O=c1cc(O)c2ccc(O)cc2o1	-50*	3%	10%	-4%	-13%	2%
Cc1cccn2c(=O)c3cc(S(=O)(=O)c4ccccc4)c(=N)n(Cc4ccco4)c3nc12	-1	-1%	4%	-10%	-30%	8.9µM*
O=c1ccc2c(o1)/C(=C/C=C(Cl)Cl)CCC2	-8	-10%	?	-7%	-8%	28µM*
Cc1cc(O)c(C(C)C)cc1N=Cc1ccc([N+](=O)[O-])cc1	3	-20%	10µM*	?	-4%	/

Compound activity: PubChem BioAssay, National Center for Advancing Translational Sciences (NCATS)
